Bioassay records (PubChem)
ALOX12 inh – ALOX12 (human) lipoxygenase inhibition | P18054 | purified 12hLO, xylenol orange hydroperoxide absorbance | Potency, µM (series often up to 108 µM), usual class: inhibitors | 1.1% of 580,000 active
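Purified human 12hLO at 150 nM in 25 mM Hepes, 0.01% Triton X-100, pH 7.0, preincubated 15 min at room temperature with compound. Reaction started with 40 uM arachidonic acid, 30 min at room temperature. Hydroperoxide measured by Fe-xylenol orange, 573/405 nm absorbance ratio.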
TSG101-PTAP inh – blocks PTAP/TSG101 interaction to inhibit HIV-1 budding. Fluorescence polarization, FITC-PTAP peptide / Tsg101 binding. Q99816. 340,000 tested, under 10 active. Potency, µM (top dose mostly 115 µM), actives largely listed as inhibitors; active means well fitted inhibition curve with a large enough effect in the main read-out, with a control signal flat, not every such curve was filed as active; inconclusive means small, poorly fitted or top-dose-only effect, or effect the other way, or a change in a side signal; inactive means no such curve, though single readings can be large or run the other way
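FP read-out: FITC-PTAP peptide, 50 nM final, binding Tsg101 binding domain, 10 uM final; 20 min, r.t.; 10 mM HEPES pH 7.5, 0.15 M NaCl, 0.01% Tween 20, 3 mM EDTA, 0.1 mM TCEP.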
Eya2 inh – inhibitors of human Eya2 phosphatase activity; recombinant Eya2, OMFP fluorescence dephosphorylation (OMFP is methylfluorescein phosphate); O00167; AID 488837; Potency, µM (highest dose often 76.9 µM), most hits filed as inhibitors; 0.006% of 330,000 active
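Eya2 protein (added as 0.2 uM solution) was preincubated with compound for 10 min at ambient temperature in 50 mM HEPES pH 7.5, 50 mM NaCl, 5 uM MgCl2, 0.05% BSA, 1 mM DTT. OMFP (added at 50 uM) then reacted 10 min; fluorescence read at 485/525 nm.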
USP2a inh – blocks human ubiquitin-specific protease USP2a; USP2 core, Ub-CHOP2 coupled fluorogenic reporter, 485/531; Potency, µM (highest dose often 38.3 µM), actives largely listed as inhibitors; 0.01% of 330,000 active; AID 463254
Target sequence (O75604 whole entry, looked up): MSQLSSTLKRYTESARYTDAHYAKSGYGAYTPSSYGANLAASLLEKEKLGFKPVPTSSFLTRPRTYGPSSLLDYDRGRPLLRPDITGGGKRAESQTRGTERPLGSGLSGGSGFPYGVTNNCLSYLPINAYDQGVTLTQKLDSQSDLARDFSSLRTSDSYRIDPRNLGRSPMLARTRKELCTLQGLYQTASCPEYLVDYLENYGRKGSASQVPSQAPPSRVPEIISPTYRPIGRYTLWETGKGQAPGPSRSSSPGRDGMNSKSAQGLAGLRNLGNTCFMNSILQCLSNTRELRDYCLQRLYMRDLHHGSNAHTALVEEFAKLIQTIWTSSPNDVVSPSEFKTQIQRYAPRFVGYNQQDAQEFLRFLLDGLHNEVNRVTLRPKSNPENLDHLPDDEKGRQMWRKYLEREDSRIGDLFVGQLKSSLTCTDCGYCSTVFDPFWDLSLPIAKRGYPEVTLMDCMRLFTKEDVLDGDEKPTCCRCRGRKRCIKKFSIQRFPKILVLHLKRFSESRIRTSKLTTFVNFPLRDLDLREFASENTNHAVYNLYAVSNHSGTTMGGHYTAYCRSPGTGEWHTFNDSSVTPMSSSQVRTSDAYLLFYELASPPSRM
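Cell-free coupled assay: 10nM USP2 core preincubated 30min RT with compound in Tris-HCl pH 8.0/CaCl2/CHAPS buffer, then 25nM Ub-CHOP2 and 25nM reporter substrate; fluorescence (Ex 485/Em 531) read after 60min RT, normalized to NEM inhibition, concentration-response curves fitted.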
Of the large screens only hits and unclear results are named; the others gave an inactive call; ! = a repeat was not active. Shown are actives, neighbours in structure and some others; about 1.1% of the full set was active somewhere. Unless noted, the call rests on the fitted dose curve; in most records, active means well fitted curve in the direction sought with a large enough effect; inconclusive means small, poorly fitted or top-dose-only effect, or another doubt; inactive means no such curve, though single readings can be large; an effect the other way counts as inactive or inconclusive.

Clc1ccc(Cl)c(-c2ccc(CNC3CN4CCC3CC4)o2)c1 (stereo not given)	ALOX12 inh 8.9µM (no result: TSG101-PTAP inh, Eya2 inh, USP2a inh)
Oc1ccccc1/C=N/NP(=S)(c1ccccc1)c1ccccc1	none
COc1ccc(N2C(=O)/C(=C/c3cccs3)C(=O)NC2=S)cc1	ALOX12 inh 28µM
COc1ccc(/C=C/C=C2C(=O)NC(=S)NC2=O)cc1	ALOX12 inh 35µM (no result: Eya2 inh, USP2a inh)
O=C1Nc2ccccc2Sc2ccccc21	ALOX12 inh inconclusive
Oc1cc2c(cc1O)[C@H]1c3ccccc3CN[C@@H]1CC2	none (no result: ALOX12 inh, TSG101-PTAP inh)
O=C1NC(=O)N(c2ccccc2)C(=O)/C1=C/c1coc2ccc(O)cc2c1=O	ALOX12 inh 45µM
CCOC(=O)C1=C(NC(=S)NC(=O)c2ccccc2)c2ccccc2CC12CCCC2	ALOX12 inh 20µM
CCOP(=O)(OCC)C(NC(=O)c1ccccc1)=C(Cl)Cl	none
Cc1cccc(N2C(=O)/C(=C/N3CCN(C(=O)c4ccco4)CC3)C(=O)NC2=S)c1	ALOX12 inh inconclusive
Cc1ccc(N2C(=O)/C(=C/N3CCN(C(=O)c4ccco4)CC3)C(=O)NC2=S)cc1C	ALOX12 inh 40µM
COc1ccc(N2C(=O)NC(=O)/C(=C\c3ccc([N+](=O)[O-])s3)C2=O)cc1	ALOX12 inh 45µM
CN(C)c1nc(-c2ccccc2)[n+](C)s1	ALOX12 inh inconclusive
O=C(C1CCC1)N1[C@H]2CC[C@@H]1c1cnc(-c3ccc(F)cc3)nc1C2	none (no result: TSG101-PTAP inh, Eya2 inh, USP2a inh)
Cc1ccc(-c2nc(N3CCOCC3)s[n+]2-c2ccccc2)cc1	ALOX12 inh 20µM
Cc1noc(C)c1COc1ccc(CC(=O)N(CCC#N)CCN2CCOCC2)cc1	none (no result: TSG101-PTAP inh, Eya2 inh, USP2a inh)
Oc1ccc(/C=N/NP(=S)(c2ccccc2)c2ccccc2)cc1O	ALOX12 inh 32µM
Oc1cc2c(cc1O)[C@H]1c3ccccc3CN[C@H]1CC2	ALOX12 inh 11µM! (no result: TSG101-PTAP inh, Eya2 inh, USP2a inh)
NC(=O)C1=NO[C@@H]2CN(CC3CCCCC3)C[C@H]12	none (no result: TSG101-PTAP inh, Eya2 inh, USP2a inh)
COc1ccccc1N1C(=O)NC(=O)/C(=C/c2ccc3c4c(cccc24)CC3)C1=O	ALOX12 inh 50µM
N#Cc1cccc(NC(=O)Nc2ccc3n(c2=O)C[C@H]2C[C@@H]3CN(C3CCOCC3)C2)c1	ALOX12 inh 16µM (no result: TSG101-PTAP inh, Eya2 inh, USP2a inh)
Cc1ccc(/C=C2\C(=O)NC(=S)N(c3ccccc3F)C2=O)s1	ALOX12 inh 40µM
O=C(COc1ccccc1)N1CCN(CC2CC3C=CC2C3)CC1 (stereo not given)	ALOX12 inh inconclusive
C/C=C/CN1CC2ON=C(C(=O)O)C2C1 (stereo not given)	none (no result: TSG101-PTAP inh, Eya2 inh, USP2a inh)
COc1ccc2c(c1)C1(CCN(C(=O)NC3CCCCC3)C1)C(=O)N2 (stereo not given)	none (no result: TSG101-PTAP inh, Eya2 inh, USP2a inh)
COc1cc2c(cc1CCc1ccccc1)N(C(=O)c1ccn(C)n1)CC21CCN(C(C)=O)CC1	none (no result: TSG101-PTAP inh, Eya2 inh, USP2a inh)
Cn1nc(-c2ccccc2)cc1[C@H]1CN2CC[C@H]1C[C@@H]2CNS(=O)(=O)Cc1ccccc1	none (no result: TSG101-PTAP inh, Eya2 inh, USP2a inh)
O=C(O)CC[n+]1ccc(-c2cc[n+](CCC(=O)O)cc2)cc1	ALOX12 inh 14µM (no result: TSG101-PTAP inh, Eya2 inh, USP2a inh)
O=c1[nH]c(=S)n(CCC2=CCCCC2)c(O)c1/C=N/Nc1ccccc1	ALOX12 inh 35µM
COc1ccc(N2C(=O)/C(=C/C=C/c3ccccc3[N+](=O)[O-])C(=O)NC2=S)cc1	ALOX12 inh 11µM
COc1cccc(CC(=O)N2CCCCCC2CN2CCC(OC)CC2)c1 (stereo not given)	none (no result: TSG101-PTAP inh, Eya2 inh, USP2a inh)
CN1CC2(CCN(c3nccc(N)n3)CC2)CC1C(=O)O (stereo not given)	none (no result: TSG101-PTAP inh, Eya2 inh, USP2a inh)
COc1ccc2c(c1)C1(CCN(C(=O)c3ccccc3Br)C1)C(=O)N2 (stereo not given)	ALOX12 inh 32µM (no result: TSG101-PTAP inh, Eya2 inh, USP2a inh)
O=C(COc1ccccc1)N1CCN(CC2CC=CCC2)CC1 (stereo not given)	ALOX12 inh 0.63µM
O=C1NC(=S)N(Cc2ccco2)C(=O)/C1=C\c1cccs1	USP2a inh inconclusive (no result: ALOX12 inh, TSG101-PTAP inh)
COP(=S)(OC)Oc1ccc(S(=O)(=O)N(C)C)cc1	ALOX12 inh 11µM! (no result: TSG101-PTAP inh, Eya2 inh, USP2a inh)
Fc1ccc(CNC2CN3CCC2CC3)cc1 (stereo not given)	none
Cc1nc(-c2ccccc2Br)cc([C@H]2CN3CC[C@H]2C[C@@H]3CNS(=O)(=O)c2cccs2)n1	none (no result: TSG101-PTAP inh, Eya2 inh, USP2a inh)
c1ccc2c(c1)Nc1ccccc1S2	ALOX12 inh 0.11µM
COc1cc2c(cc1OC1CCCC1)NC(=O)C21CCN(C(=O)C(C)C)CC1	none (no result: TSG101-PTAP inh, Eya2 inh, USP2a inh)
CSc1cccc(NC(=O)NC[C@H]2C[C@@H]3CCN2C[C@@H]3CN2CCSCC2)c1	none (no result: TSG101-PTAP inh, Eya2 inh, USP2a inh)
